Bioassay records as filed in PubChem.
Rows were chosen to be rich in hits. Some 4.6% of all compounds tested hit in one or more screens of this group.
TIM10 inh = growth inhibitors of isogenic TIM10 control yeast, primary screen, counter-screen for tim10-1 yeast inhibitor project, luminescence, uHTS. inhibition, % at 10 µM. 330,000 compounds, 1.4% hits. S. cerevisiae TIM10 strain growth, BacTiter-Glo luminescence, 24 h. AID 463195, 2010;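 active = inhibition of 40% or more at the single tested concentration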;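 note: wild-type TIM10 isogenic control strain grown at permissive 25 °C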
tim10-1 inh = growth inhibitors of tim10-1 mutant yeast, primary screen, luminescence, uHTS | S. cerevisiae tim10-1 ts strain growth, BacTiter-Glo, 24 h | inhibition, % at 20 µM | AID 463190, 2010 | 330,000 compounds, 2.2% hits;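 active = inhibition of at least 40%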;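 note: mutant grown at 25 °C; 0% = DMSO wells with yeast and 100% = wells holding no yeast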
SKKanGAS inh = S. pyogenes SKKanGAS growth inhibitors in kanamycin, primary screen, streptokinase expression inhibitor project, SKKanGAS strain, BacTiter-Glo luminescence; 6 h; inhibition, % at 7.5 µM; 300,000 compounds, 1.3% hits; AID 1662, 2009;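 active = mean replicate score, as percent of positive control median, at least 50; inconclusive = mean below 50 but one replicate at or above 50; inactive = mean and every replicate below 50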;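 note: strain carries kanamycin resistance gene driven by streptokinase promoter and grows in 40 µg/ml kanamycin; loss of luminescence reflects streptokinase promoter inhibition or plain growth inhibition; 0% = median of DMSO wells and 100% = positive control at its reference dose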
NALP3 yeast inh = NALP3 inflammasome inhibitors in reconstituted yeast, primary screen, luminescence, uHTS; 330,000 compounds, 0.39% hits; Yeast reconstituted NLRP3/ASC/caspase-1, beta-gal luminescence, 24 h; AID 2825, 2010; inhibition, % at 10 µM;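 active = inhibition of 50% or more; inactive = inhibition below 50%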;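 note: plate controls were induced DMSO wells for no effect and uninduced yeast grown without galactose for full effect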
PfHsp90 yeast 2 = growth inhibition of PfHsp90-expressing yeast, primary screen, antimalarial PfHsp90 inhibitor project, S. cerevisiae, BacTiter-Glo luminescence, single point, set 2; BacTiter-Glo ATP, 48 h; yeast lacking PDR1 and PDR3 efflux regulators; 310,000 compounds, 0.32% hits; AID 504621, 2011; inhibition, % at 9.4 µM;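 active = every replicate shows inhibition above about 80%, whatever the replicate mean, limit read from the data; inconclusive = mean inhibition reaches the set limit but some replicate falls short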;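 note: 0% = DMSO neutral controls and 100% = 20 µM radicicol positive controls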
tim23-1 inh = growth inhibitors of tim23-1 mutant yeast, primary screen, luminescence, uHTS | S. cerevisiae tim23-1 growth, BacTiter-Glo luminescence, 24 h | inhibition, % at 20 µM | 330,000 compounds, 1.3% hits;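 active = growth inhibition of the mutant yeast at or above 50%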;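 note: temperature-sensitive mutant grown at 25 °C; plate controls were DMSO-treated mutant yeast for no effect and medium wells lacking yeast for full effect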
* marks the source's active call; other numbers are inactive results; ? = inconclusive; / = not tested or not shown.

SMILES	TIM10 inh	tim10-1 inh	SKKanGAS inh	NALP3 yeast inh	PfHsp90 yeast 2	tim23-1 inh
COc1cc(C(=O)NCC2CCCO2)cc(Br)c1OCc1ccccc1 (configuration not stated)	10	30	/	21	-18	41
C=CCOc1cccc(C2/C(=C(\O)c3ccc4c(c3)OCCO4)C(=O)C(=O)N2CCN2CCOCC2)c1 (configuration not stated)	-1	18	2	7	-5	19
O=C(CC1CC2CCC1C2)Nc1nc(-c2ccccn2)cs1 (configuration not stated)	30	26	76*	35	-33	41
CC[C@H]1OC(=O)[C@H](C)[C@@H](O[C@H]2C[C@@](C)(OC)[C@@H](O)[C@H](C)O2)[C@H](C)[C@@H](O[C@@H]2O[C@H](C)C[C@H](N(C)C)[C@H]2O)[C@](C)(OC)C[C@@H](C)C(=O)[C@H](C)[C@@H](O)[C@]1(C)O	-1	6	104*	27	-12	20
Cc1cc(C)c2c(N=NN(C)C)[nH]nc2n1	-2	2	7	7	104*	-4
CC(C)c1ccc(NC2CCCN(C(=O)CCN3CCOCC3)C2)cc1 (configuration not stated)	2	7	1	-10	23	10
CC(=O)Oc1cccc(C(=O)Nc2ccccc2C(=O)N2CCCC2)c1	8	11	1	13	-22	13
CCOC(=O)c1ccc(Nc2nc(C)nc3c2nnn3Cc2ccccc2)cc1	8	10	53*	11	-30	18
COc1cc([N+](=O)[O-])cc(/C=N/NC(=O)c2cccnc2)c1O	-4	14	88*	1	-32	-7
CCOC(=O)c1sc2nccc(N(C)C)c2c1N=CNOCc1c(F)cccc1Cl	4	7	52*	11	-18	3
CN(CC(=O)Nc1ccc(S(=O)(=O)N2CCCC2)cc1)CC(=O)Nc1ccc(F)c(F)c1F	-3	2	1	22	7	13
O=C(CSc1nnc(-c2ccc3c(c2)OCO3)o1)Nc1ncc(C(F)(F)F)cc1Cl	14	19	98*	-13	-1	-39
CC(C)[C@H](NC(=O)c1nn(Cc2ccccc2)c(=O)c2ccccc12)C(=O)O	-9	2	-2	15	35	4
CCC[C@@H]1C[C@@H](C(=O)NC(C(C)Cl)[C@H]2O[C@H](SC)[C@H](O)[C@@H](O)[C@H]2O)N(C)C1 (some centres not stated)	4	8	106*	7	2	19
COc1ccccc1Oc1cn[nH]c1-c1ccc(O)cc1O	16	4	-4	18	-11	6
COc1cc(C(=O)N/N=C/c2ccc(OC(=O)c3cccc(C)c3)cc2)ccc1O	5	0	52*	22	13	11
O=C(CC1N=C(Cc2ccccc2)NNC1=O)N/N=C/c1ccc([N+](=O)[O-])cc1 (configuration not stated)	7	4	6	-9	4	1
Cc1cccc2sc(NNC(=O)c3ccc(S(=O)(=O)N4CCCC(C)C4)cc3)nc12 (configuration not stated)	/	/	91*	/	-57	/
O=C1c2ccccc2CC1(Cc1ccccc1)Cc1ccccc1	6	34	57*	1	-26	3
COc1ccccc1Cn1nnc2c(=O)[nH]c(C3CCN(C(=O)c4ccccc4Cl)CC3)nc21	5	14	91*	16	-1	5
O=C(NNC(=S)NC(=O)c1ccccc1[N+](=O)[O-])c1ccc(Cl)cc1Cl	18	19	48	32	-21	4
CC(C)[C@H](NC(=O)[C@@H]1CSC2c3ccccc3C(=O)N21)C(=O)N1CCCCC1 (some centres not stated)	5	0	4	0	-24	-4
O=c1c2cc(-c3ccccc3)sc2nc2n1CCC2	22	8	50*	50	/	20
NC(=O)c1c(NC(=O)CN2C(=O)NC(Cc3ccccc3)C2=O)sc2c1CCC2 (configuration not stated)	-1	8	12	1	12	6
Cc1cc(N=Nc2ccccc2C(=O)O)c(C)c(C)c1O	-98	-90	28	29	100*	-19
SMILES	TIM10 inh	tim10-1 inh	SKKanGAS inh	NALP3 yeast inh	PfHsp90 yeast 2	tim23-1 inh
Cc1cccc2cc(CN(Cc3nnnn3C3CCCCC3)C3CCCC3)c3nnnn3c12	-10	-40	13	3	105*	-49
CCc1cccc(NC(=O)c2cccc3c2C(=O)N(CC2CCCO2)C3)c1 (configuration not stated)	6	35	-9	22	-12	37
O=C(Nc1cccc(-c2ccc(N3CCOCC3)nn2)c1)c1ccc(Cl)cc1	-3	1	36	3	18	-1
CN(C)CCOc1ccc(/C(=C(/CCCl)c2ccccc2)c2ccccc2)cc1	12	13	101*	8	-5	11
CCOc1ccc(CCNC(=O)COC(=O)c2ccc[nH]c2=O)cc1OCC	6	-1	/	3	14	-2
Cc1ccc(C(=O)NNC(=S)NC(=O)c2ccco2)cc1	26	-6	73*	24	-47	-1
O=C(N/N=C/c1cccc(O)c1)c1ccc(COc2ccccc2Br)cc1	8	-13	63*	11	6	2
CCCNC(=O)Nc1nc2ccccc2s1	-5	2	0	10	-36	21
CCS(=O)(=O)N1Cc2ccccc2CC1C(=O)Nc1nnc(SCc2ccc(F)cc2)s1 (configuration not stated)	32	35	54*	22	-30	19
CCc1ccc(C(=O)Nc2nc3ccccc3[nH]2)cc1	19	0	63*	22	8	8
O=C1C=C(Nc2ccccc2)C(=O)c2ccccc21	14	19	12	39	-50	13
CCC1CCCCN1S(=O)(=O)c1ccc(C(=O)Nc2nnc(C3=COCCO3)o2)cc1 (configuration not stated)	-4	0	79*	-3	-6	1
CS(=O)(=O)c1ccc([C@@H](O)[C@@H](CO)NC(=O)C(Cl)Cl)cc1	0	-1	108*	-1	-5	0
Cc1ccc(NC(=O)CN2CCCC2c2cccn2C)c(Br)c1 (configuration not stated)	2	2	/	20	/	25
CCC(NC(=O)Nc1nnc(C(F)(F)F)s1)(C(F)(F)F)C(F)(F)F	-9	3	118*	-4	10	-9
CCN(CC)c1nc(Nc2ccc([N+](=O)[O-])cc2)nc(N(CC)CC)n1	6	13	65*	17	-8	22
